HT1080 IDH1KD tx = qHTS for induction of synthetic lethality in tumor cells producing 2HG: qHTS for the HT-1080-IDH1KD cell line; HT-1080 IDH1 knockdown viability, ATP luminescence, 48 h; Potency, µM (doses to about 46.1 µM), actives largely listed as cytotoxic; 360,000 compounds, 2% hits
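Assay cells: HT-1080 with IDH1 knockdown, 750 per well, RPMI/5% FBS. Exposure: 48 h at 37 °C following 2 h pre-incubation. Read: CellTiter-Glo luminescence; fitted concentration-response, curve class assigned.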
DT40 TDP1 no CPT = qHTS for Inhibitors of human tyrosyl-DNA phosphodiesterase 1 (TDP1): qHTS in cells in absence of CPT; 420,000 compounds, 15% hits; DT40 Tdp1-/- hTDP1 cells, no CPT, ATP luminescence, 48 h; Potency, µM (titrated, usually from 46.2 µM), hits mostly inhibitors; AID 686978, 2013; also: nearly all actives have a fitted effect of over 55% in size
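Cells were dispensed at 400 per well, compounds added by pin tool, plates incubated ≥48 hr at 37 °C, then CellTiter-Glo added for 30 min at room temperature before luminescence reading. Line: DT40 Tdp1-/- complemented with hTDP1; camptothecin omitted.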
KB-3-1 cytotox = qHTS assay for MDR1-selective chemotherapeutics: Primary screen using the parental adenocarcinoma cell KB-3-1. KB-3-1 viability, CellTiter-Glo ATP luminescence, 72 h. Potency, µM (highest dose often 46.1 µM), usual class: cytotoxic. 400,000 compounds, 1.4% hits. AID 1347075, 2019; also: nearly all actives have a fitted effect of over 60% in size
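KB-3-1 cells, DMEM (no phenol red) + 10% FBS; compound by pin transfer, 72 h, 37 °C. Readout: CellTiter-Glo luminescence after 10 min. Data normalized, curve-fitted.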
HT1080-NT tox = qHTS for induction of synthetic lethality in tumor cells producing 2HG: qHTS for the HT-1080-NT fibrosarcoma cell line; Potency, µM (top dose mostly 46.1 µM), hits mostly cytotoxic; 360,000 compounds, 1.6% hits; HT-1080-NT fibrosarcoma viability, CellTiter-Glo ATP luminescence, 48 h;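 also: NT is the 2HG producing partner of a matched IDH1 knockdown line; nearly all actives have a fitted effect of over 55% in size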
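HT-1080-NT fibrosarcoma cells (2HG-overproducing), 750 cells/well in RPMI with 5% FBS, dosed after 2 h and incubated 48 h at 37C. CellTiter-Glo luminescence normalized to DMSO and no-cell wells; concentration-response curves fitted and classed.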
TDP1 cell CPT = qHTS for Inhibitors of human tyrosyl-DNA phosphodiesterase 1 (TDP1): qHTS in cells in presence of CPT. chicken DT40 Tdp1-/-;hTDP1 cells + 20 nM CPT, ATP luminescence, 48 h. Potency, µM (highest dose often 46.2 µM), most hits filed as inhibitors. 420,000 compounds, 12% hits. AID 686979, 2013; also: nearly all actives have a fitted effect of over 55% in size
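Chicken DT40 Tdp1-/- cells complemented with human TDP1, 400 cells/well, exposed to compounds plus 20 nM camptothecin for at least 48 h at 37 C; viability read as ATP content by CellTiter-Glo luminescence.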
KB-V1 cytotox = qHTS assay for MDR1-selective chemotherapeutics: Primary screen using the drug-selected MDR subline cells KB-V1; KB-V1 MDR cells viability, CellTiter-Glo, 72 h; Potency, µM (highest dose often 46.1 µM), hits mostly cytotoxic; 400,000 compounds, 3.4% hits; also: nearly all actives have a fitted effect of over 60% in size
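Following 72 h at 37 degrees C with compound, KB-V1 cell viability was read by CellTiter-Glo luminescence, medium being phenol-red-free DMEM plus 10% FBS; concentration-response parameters came from normalized, curve-fitted qHTS data.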
Each line names hits and unclear results; the compound was inactive in the other large screens. In the library only some 19% were active in any assay of this set; here they are far more common. Calls follow the shape of the dose curve; as a rule, active = well fitted curve in the direction sought with a large enough effect; inconclusive = small, poorly fitted or top-dose-only effect, or another doubt; inactive = no such curve, though single readings can be large; an effect the other way counts as inactive or inconclusive.

CO/N=C(/CNC(=O)c1cccc(Cl)c1)c1ccc(Cl)cc1	KB-V1 cytotox 23µM
Cc1ccc(CC2SC(=O)NC2=O)cc1Cl (stereo not drawn)	none
CCOc1ccccc1NC(=O)c1csc(C)c1C	none
O=c1cc(CN2CCN(S(=O)(=O)c3cccc(Cl)c3)CC2)c2ccc(O)cc2o1	HT1080 IDH1KD tx inconclusive, DT40 TDP1 no CPT 18µM, HT1080-NT tox inconclusive, TDP1 cell CPT inconclusive
Cn1c(=O)c2c(ncn2CCOC(=O)C(C)(C)Oc2ccc(Cl)cc2)n(C)c1=O	DT40 TDP1 no CPT inconclusive, KB-V1 cytotox inconclusive
Cc1nc2ccc(S(=O)(=O)Nc3cccc(-c4nc5cccnc5s4)c3C)cc2s1	DT40 TDP1 no CPT 26µM, TDP1 cell CPT inconclusive
CC(=O)Nc1ccc(S(=O)(=O)N2CCN(c3cc4c(cc3[N+](=O)[O-])n(C)c(=O)n4C)CC2)cc1	HT1080 IDH1KD tx inconclusive, DT40 TDP1 no CPT 18µM, TDP1 cell CPT inconclusive
Cc1ccc(-n2ncc3c(NCc4ccc5c(c4)OCO5)ncnc32)c(C)c1	DT40 TDP1 no CPT inconclusive, KB-3-1 cytotox inconclusive, TDP1 cell CPT inconclusive, KB-V1 cytotox 4.1µM
CC(C)(C)C(=O)NC(NC(=S)Nc1sc2c(c1C#N)CCCC2)C(Cl)(Cl)Cl (stereo not drawn)	DT40 TDP1 no CPT inconclusive, TDP1 cell CPT 25.9µM
CCn1c(=O)c2c(n3cnnc13)-c1ccccc1CC21CCCCC1	DT40 TDP1 no CPT inconclusive, KB-3-1 cytotox inconclusive, TDP1 cell CPT 13µM
O=C(CN1CCCCC1)NCC1(c2ccccc2)CCCC1	DT40 TDP1 no CPT inconclusive
COC(=O)C1=CN(c2ccc(Oc3ccccc3)cc2)C(N)=C(C#N)C1c1cccc(OC)c1OC (stereo not drawn)	DT40 TDP1 no CPT 13µM, KB-3-1 cytotox inconclusive, TDP1 cell CPT 15µM, KB-V1 cytotox inconclusive
Cc1nc2cc(NC(=O)CCS(=O)(=O)c3ccccc3)ccc2s1	KB-V1 cytotox inconclusive
CCOc1cc(/C=C2\CN(CC)C/C(=C\c3ccc(O)c(OCC)c3)C2=O)ccc1O	HT1080 IDH1KD tx 2.9µM, DT40 TDP1 no CPT 4.1µM, KB-3-1 cytotox inconclusive, HT1080-NT tox 2.6µM, TDP1 cell CPT 5.2µM, KB-V1 cytotox inconclusive
CC(C)C[C@H](N)c1nnc(S(=O)(=O)Cc2cccc(F)c2)o1	HT1080 IDH1KD tx inconclusive, DT40 TDP1 no CPT 5.8µM, HT1080-NT tox inconclusive, TDP1 cell CPT 5.8µM
CN(CCC#N)c1ccc(C=C(C#N)c2ccc(Br)cc2)cc1	HT1080 IDH1KD tx inconclusive, DT40 TDP1 no CPT inconclusive, TDP1 cell CPT inconclusive, KB-V1 cytotox 16µM
CCNc1nc(OC)nc(SCC(N)=O)n1	none
CC1(C)CC(=O)C=C(NCCc2ccccc2)C1	none
Cc1ccc(CNC(=O)c2ccc(CSCc3c(F)cccc3Cl)o2)cc1	none (no result: HT1080 IDH1KD tx, HT1080-NT tox)
N#Cc1ccc(-n2c(-c3ccccc3)nnc2-c2ccccc2)cc1C#N	DT40 TDP1 no CPT 16µM, TDP1 cell CPT inconclusive, KB-V1 cytotox inconclusive
Cc1cc(O)ccc1N/C=C(\C#N)c1nc2ccccc2o1	DT40 TDP1 no CPT 12µM, TDP1 cell CPT inconclusive
Cn1c(=O)c2c(ncn2CC(=O)N2CCN(c3ccccc3F)CC2)n(C)c1=O	none
Cc1ccc(C)c2[nH]c(=O)c(CN(Cc3ccco3)C(=O)Nc3ccccc3)cc12	DT40 TDP1 no CPT inconclusive, TDP1 cell CPT inconclusive

Compound activity as filed in PubChem BioAssay.
